A selection follows.
aSyn UTR act = Activators working through SNCA 5'UTR binding (MLPCN). AID 1814. actives 7.1% (n = 300,000). activity score, % (tested at 7.5 µM), hits read low. alpha-synuclein 5'UTR reporter, activators screen; in the data active = activity score below about -60%
Hits are given with their value; 0 = inactive.

SMILES	aSyn UTR act
CCN1C(=S)SC(=O)C1=C1C=C(C)N(CCO)C(C)=C1	-165.2
Cc1ccc(NC(=S)N2CCCC(O)C2)cc1 (stereo not drawn)	-63
CCC(=O)NCCc1nc2cc(NC(=O)c3ccc(Cl)cc3)ccc2n1C	-175
O=C1c2ccccc2C(=O)N1CCOc1ccccc1	-96
O=[N+]([O-])c1ccccc1OCCCOc1cccc2cccnc12	-96.3
CCN(CC)c1ccc(/C=C/C(=O)C2C(=O)C=C(C)OC2=O)cc1 (stereo not drawn)	-240
Cn1ccsc1=NC(=O)c1ccc(CS(C)(=O)=O)cc1	-66.3
COC(=O)c1ccc(NS(=O)(=O)NC(=O)c2cn(C)c3ccccc23)cc1	-84
CC(NC(=O)c1noc2c1CCCCC2)c1ccccc1 (stereo not drawn)	-78.1
Cc1cc(C(=O)Nc2cccc(C(=O)O)c2)c(C)o1	-92
CCCC(=O)Nc1ccc(NC(=O)c2cccs2)cn1	-105
COc1cc(SC)ccc1C(=O)Nc1ccon1	-108.9
CCCc1ccc2oc(C(=O)NCCc3cnn(C)c3)c(C)c2c1	-182
c1ccc(CCNc2ncnc3sccc23)nc1	-86
c1ccc(-c2cc3c(ccc4nonc43)nn2)cc1	-96
Cc1cc(C(=O)NCCc2ccccc2)ccc1[N+](=O)[O-]	-115.8
O=C(N/N=C/C(Br)=C/c1ccccc1)c1cnccn1	-110.4
Nc1nnc(-c2ccc(Cl)cc2Cl)s1	-108.4
CCOc1ccc2oc(C(=O)Nc3cc(C)ccn3)c(C)c2c1	-67
C#CCOCCOCCOCCNc1nc(N2CCN(C(=O)CCCCCCCCCCNC(=O)[C@H](CCCCN)n3cc(CCCC(=O)O)nn3)CC2)nc(N2CCN(C(=O)CCCCCCCCCCNC(=O)[C@H](CCCCN)n3cc(CCCC(=O)O)nn3)CC2)n1	-111.9
CCNS(=O)(=O)c1ccc(NC(=O)Nc2ccccc2OC)cc1	-79
Cc1ccc(OCc2cc(C(=O)N3CCC(C(O)C(C)C)CC3)no2)cc1C (stereo not drawn)	-80
O=C(/C=C/c1ccccc1)Nc1ccc(N2CCCCC2)cc1	-196
Brc1ccc(-c2csc(/N=C/N3CCOCC3)n2)cc1	-90
CCOc1ccc(-c2cnc3ccccc3n2)cc1	0
SMILES	aSyn UTR act
CCCOc1ncnc2c1[nH]c1ccc(C)cc12	-92
Cc1cc(C(=O)NCCC2=CCCCC2)c(C)o1	-123
O=C(NCc1ccccc1Cl)c1cc2ccccc2oc1=O	-144
O=C(c1ccccc1)c1cnc(-c2ccccc2)s1	-99.0
COc1ccccc1-n1c(C)cc(/C=C2\C(=N)N3N=C(CC(=O)N4CCOCC4)SC3=NC2=O)c1C	-71.6
c1ccc(CSCc2nc3ccccc3[nH]2)cc1	-90.9
Cc1cc(C(=O)NNC(=S)NC2CCCCC2)cs1	-77.3
OCCNC(=S)Nc1ccc2c(c1)OCCO2	-91
CCOC(=O)c1c(-c2ccccc2)cn2c(C)cc(C)nc12	-150
Oc1ccccc1N=Nc1nc(-c2ccccc2)c(-c2ccccc2)[nH]1	0
Cc1csc(N/N=C/c2ccccn2)n1	0
Cc1ccc(C(=O)N2CCc3ccccc32)cc1	-112
COC(=O)C1C(O)=C(C=Nc2ccc3ccccc3c2)C(=O)CC1(C)C (stereo not drawn)	-75
CCN(CC)S(=O)(=O)c1ccc(N/N=C/c2ccc(O)cc2O)nc1	0
COc1ccc(C(=O)/C=C\c2ccc(NC(=O)c3cccs3)cc2)cc1	-129
O=C(NCc1ccccc1)C(=O)Nc1cccc(C(=O)O)c1	0
CS(=O)(=O)c1nc(-c2ccc(F)cc2)cc(C(F)(F)F)n1	-126
CC(=O)Nc1ccc(OCc2cccc3ccccc23)cc1	0
Cc1csc(NC(=O)c2ccco2)n1	-72
CC(C)CC(NC(=O)c1ccc(Cl)cc1)C(=O)OCC(=O)c1ccc2c(c1)NC(=O)CO2 (stereo not drawn)	0
CCOC(=O)c1snc(-c2ccc(F)cc2)c1N	-130.4
Cc1nc(NC(=O)C2CC3CCCC(C2)C3=O)sc1C (stereo not drawn)	-80
Cc1cccc(-n2ncc3c(N4CCCc5ccccc54)ncnc32)c1	-123.4
CC1CCN(C(=O)C2CC(c3ccc(F)cc3)=NO2)CC1 (stereo not drawn)	-88
Clc1ccc(Oc2cnc3ccccc3n2)cc1	-79.8
SMILES	aSyn UTR act
Cc1cc(NC(=O)CSc2nc3ccccc3c(=O)n2C2CCCC2)no1	0
CCOc1ccc(CC(=O)Nc2ccc(NC(=O)c3ccco3)cc2)cc1OCC	0
N#CCN1CCN(CC(=O)Nc2ccc(OCc3ccccc3)cc2)CC1	-62
Cc1cc(N2CCN(C)CC2)nc2ccc(NC(=O)c3ccc(Br)o3)cc12	-103
c1ccc(CCNc2ncnc3c2cnn3-c2ccccc2)cc1	-148.8
Cc1cc(N/N=C/c2ccccc2O)c2ccccc2n1	-113
CC1CCCC(NC(=O)c2ccc3c(c2)OCO3)C1C (stereo not drawn)	-65
CCCOc1ccc(/C=N/NC(=O)CSc2ccccn2)cc1OC	-77.3
O=[N+]([O-])c1cc(Cl)ccc1-c1nc(-c2ccccc2)no1	-181
Cc1cccc(NC(=O)c2ccc(OCC3CCCO3)cc2)c1C (stereo not drawn)	-70
Cc1ccc(C(=O)Nc2ccc3c(c2)nc(CCNC(=O)c2ccco2)n3C)cc1	-104
C=C(C)C1Cc2cc3ccc(=O)oc3cc2O1 (stereo not drawn)	-65
OC(CNc1ncnc2sccc12)c1ccccc1 (stereo not drawn)	-97
CN1CCN(c2ccc([N+](=O)[O-])cc2C(=O)c2ccc(Br)cc2)CC1	0
Cc1ccc(OCc2cc(C(=O)N3CCN(C4CCCCC4)CC3)no2)cc1C	-62
CC1CCN(C(=O)Cn2cnc3c(cnn3C(C)(C)C)c2=O)CC1	-85
Cc1cccc(N=Nc2ccc(O)c3ncccc23)c1	0
CCN(CC)S(=O)(=O)c1cc(C(=O)Oc2cccc(-c3cnc4ccccc4n3)c2)ccc1Br	-99
CCn1c(C)nc2c(C)[n+](CC(=O)c3ccc(Br)cc3)ccc21	-105.9
O=C(Nc1ccc2nc(-c3ccccn3)[nH]c2c1)C1CCCCC1	-144
COc1cc(/C=N\n2nnnc2N)ccc1OCc1ccc(F)cc1	-65
O=C(N/N=C/c1ccc([N+](=O)[O-])o1)c1cc2ccccc2o1	0
CC(=O)NCCC1CCCCN1C(=O)c1cc(COc2cc(C)ccc2C)on1 (stereo not drawn)	-144
CCCc1ccc(-c2ccc(/C=C/C(=O)O)cc2)nc1	0
CCCc1ccc(OCc2ccc(C(=O)N3CCSCC3)o2)cc1	-148
SMILES	aSyn UTR act
Cc1ccc(Cl)c2c(N=Nc3ccccc3)c(O)[nH]c12	-170
N#Cc1ccccc1/C=N/Nc1nc(-c2ccccc2)c2cc(Cl)ccc2n1	-95.2
CC1CCC(C(C)C)C(=O)/C1=C/c1ccc(N)cc1 (stereo not drawn)	-173
CN(C)c1ccc(C(=O)N=c2sccn2C)cc1[N+](=O)[O-]	-117.3
C=CCNC(=O)COc1ccc(Br)cc1Cl	-103
O=S(=O)([N-]c1nc2ccccc2nc1-[n+]1ccc(-c2ccncc2)cc1)c1ccccc1	-105.0
C=CCSc1n[nH]c(-c2ccccc2)n1	-100
CS(=O)(=O)c1cccc(C(=O)Nc2ccc3c(c2)OCCCO3)c1	-101
C/C(N)=C(/C#N)C(=O)CSc1nnc(Nc2cccc(C)c2)s1	-180
CCN(CC)c1ccc(NC(=O)Nc2ccccc2)cc1	-137
